# DT40 TDP1 no CPT – qHTS for Inhibitors of human tyrosyl-DNA phosphodiesterase 1 (TDP1): qHTS in cells in absence of CPT; hit rate 15% among 420,000; DT40 Tdp1-/- hTDP1 cells, no CPT, ATP luminescence, 48 h; Potency, µM (series often up to 46.2 µM), for the others: top-dose activity change, negative = growth inhibition, actives largely listed as inhibitors; also: potency is read from the fitted curve at half-maximal effect; nearly all actives have a fitted effect of over 55% in size
#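 Luminescent ATP content (CellTiter-Glo) served as the growth readout. Knockout chicken DT40 cells expressing human TDP1 were exposed to compounds without camptothecin for a minimum 48 hr at 37 °C.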
# HT1080NT lethal – kills 2HG-producing HT-1080-NT fibrosarcoma cells; Potency, µM (titrated, usually from 46.1 µM), without a hit: at the top dose activity, negative = less viability, usual class: cytotoxic; hit rate 1.6% among 360,000; AID 686970; HT-1080-NT fibrosarcoma viability, CellTiter-Glo ATP luminescence, 48 h;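 also: NT is the 2HG producing partner of a matched IDH1 knockdown line; potency is read from the fitted curve at half-maximal effect; 0% = DMSO-treated cells and -100% = media-only wells without cells; nearly all actives have a fitted effect of over 55% in size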
#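 A 48-hour cytotoxicity screen used HT-1080-NT cells plated 2 hours before compound delivery. ATP-based CellTiter-Glo luminescence measured viability, normalized to DMSO and no-cell controls.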
# HT1080 IDH1KD tx – toxicity to HT-1080 IDH1 knockdown cells (counter line); HT-1080 IDH1 knockdown viability, ATP luminescence, 48 h; Potency, µM (top dose mostly 46.1 µM), without a hit: top-dose activity, negative = toxicity, actives largely listed as cytotoxic; hit rate 2% among 360,000; AID 686971;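 also: potency is read from the fitted curve at half-maximal effect; 0% = DMSO wells and -100% = cell-free medium wells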
#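 In this qHTS, HT-1080 cells depleted of IDH1 are exposed for 48 h at 37 °C to compound titrations. Toxicity is scored from CellTiter-Glo luminescence, with DMSO as full viability and medium alone as none.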
# IL1B secr inh – inflammasome signaling inhibition, IL-1 beta readout; AID 743279; activity change, % at 57.5 µM; THP-1 LPS/ATP IL-1B secretion, AlphaLISA, 16 h; hits give low values; hit rate 4.7% among 360,000; in the data active = activity change below about -50%; inconclusive = mostly about -30% to -49%
#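 Secreted IL-1B measured by AlphaLISA bead assay after 16 h compound exposure of THP-1 cells; compounds (final up to 57.5 uM) added 1 h before LPS (250 ng/mL) and ATP (1.25 mM) stimulation; lower signal means less secretion.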
# TDP1 cell CPT – DT40-hTDP1 cell growth loss with CPT. Potency, µM (series often up to 46.2 µM), inactives show at the highest dose activity change, negative = growth inhibition, actives largely listed as inhibitors. chicken DT40 Tdp1-/-;hTDP1 cells + 20 nM CPT, ATP luminescence, 48 h. hit rate 12% among 420,000; also: potency is read from the fitted curve at half-maximal effect; nearly all actives have a fitted effect of over 55% in size
#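 Chicken DT40 Tdp1-/- cells stably complemented with human TDP1 were seeded at 400 cells/well in medium containing 20 nM camptothecin, exposed to pin-transferred compounds, and grown at 37 °C for at least 48 hr. Viability was read as ATP luminescence.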
# Starred values were filed as active, the others as inactive; ? = inconclusive; . = no result given; [ ] = another dose, or the depositor's remark. Hits are enriched below; roughly 19% of the tested compounds scored in any of these assays. Unless noted, calls follow the shape of the dose curve; as a rule, active = well fitted curve in the direction sought with a large enough effect; inconclusive = small, poorly fitted or top-dose-only effect, or another doubt; inactive = no such curve, though single readings can be large; an effect the other way counts as inactive or inconclusive. Unless noted, % is scaled to controls: 0 for no effect and ±100 for the full control effect.
SMILES,DT40 TDP1 no CPT,HT1080NT lethal,HT1080 IDH1KD tx,IL1B secr inh,TDP1 cell CPT
O=C(CNc1ccccc1Cl)c1ccc(Br)cc1,?,-10%,?,-77*,?
Cc1cc(Cl)ccc1OCCCC(=O)NNC(=O)c1ccccc1O,23µM*,?,?,63,?
COc1ccc(CCNC(=O)CN(c2ccc(C)cc2)S(=O)(=O)c2ccc(OC)cc2)cc1,23µM*,.,.,.,?
O=C(NCc1ccccc1)C(c1ccccc1)N(C(=O)c1csnn1)C1CCCC1 (stereo not given),-29%,-2%,0%,-1,3%
CC(C)C[C@H]1CN(CCCC[C@@H]2CNC(=O)C(=O)N2CC2CCCCC2)C(=O)C(=O)N1CCc1ccccc1,-15%,21%,?,22,14%
Cc1cc(-c2ccccc2)oc(=O)c1NC(=O)c1ccccc1,?,-9%,-12%,-27,-25%
CN(Cc1ccccc1)CC(O)COc1ccc(CNCc2ccc(Cl)s2)cc1 (stereo not given),16µM*,21µM*,?,-80*,?
COc1ccc(-c2nc3ccc(Cl)cn3c2Cc2ccsc2)cc1OC,?,-3%,1%,-23,?
COc1ccccc1CNS(=O)(=O)c1ccc(Br)s1,0%,-4%,-1%,12,4%
COc1ccccc1CNC(=O)CN1C(=O)c2cccnc2Oc2ccccc21,-20%,.,.,.,-4%
COc1ccc(C(O)c2nc(-c3ccncc3)cs2)cc1 (stereo not given),10µM*,?,-28%,46,18µM*
COc1cccc(C(=O)NCc2nnc(SCC(=O)Nc3nccs3)n2-c2ccccc2)c1,-18%,0%,10%,7,-21%
Cn1c(=O)c2c(nc(SCC(=O)O)n2Cc2cccc(C(F)(F)F)c2)n(C)c1=O,-23%,1%,0%,13,-3%
O=C(c1ccc(F)cc1)N1CCN2C(=O)c3ccccc3C12c1ccc(Cl)cc1 (stereo not given),?,-8%,-2%,-26,?
O=C(CNc1ccccc1)N/N=C/c1ccc([N+](=O)[O-])o1,7.3µM*,-25%,-21%,?,10µM*
COc1ccc(S(=O)(=O)Nc2cccc3c2O[C@H](CN(C)C(=O)NC(C)C)[C@@H](C)CN([C@H](C)CO)C3=O)cc1,4%,2%,-2%,0,-19%
Cc1ccc(CNC(=O)CNC(=S)N(Cc2ccccc2)Cc2ccccc2F)cc1,?,?,?,-69*,-20%
Cc1sc2nc(SCC(=O)N3CCCC3)[nH]c(=O)c2c1C,?,2%,-5%,1,26µM*
CC1CCN(S(=O)(=O)c2ccc3c(c2)C(Cl)(Cl)C(=O)N3)CC1,16µM*,-1%,-16%,-28,10µM*
CCOC(=O)c1ccc(NC(=O)CCn2c(=O)c3cccn3c3ccccc32)cc1,-13%,.,.,.,?
O=C(Nc1ccc(N2CCOCC2)nc1)c1ccc(C(F)(F)F)cc1,?,-16%,-20%,27,2%
CCOc1ccc(N(C)S(=O)(=O)c2ccc(-c3cc(C)no3)s2)cc1,4.1µM*,12µM*,7.3µM*,45,3.7µM*
O=C(NCCc1csc(-c2ccc(F)cc2)n1)c1ccco1,-26%,.,.,.,?
COc1ccc(OC)c(CN2CCN(CCc3ccccc3)C(CCO)C2)c1 (stereo not given),?,6%,0%,-11,12µM*
Cc1oc2ncn(C)c(=O)c2c1C(=O)NCc1ccc(Cl)cc1,?,.,.,.,-23%
SMILES,DT40 TDP1 no CPT,HT1080NT lethal,HT1080 IDH1KD tx,IL1B secr inh,TDP1 cell CPT
Cc1nnsc1C(=O)Nc1cc(Cl)ccc1Cl,0%,?,-14%,0,1%
COc1ccc(C2/C=C\CN(C(=O)Nc3ccccc3-c3ccccc3)CC(=O)N2Cc2ccc(F)cc2)cc1 (stereo not given),?,-15%,-20%,-22,23µM*
O=C(c1cccc2ccccc12)N1CCN(c2ccc([N+](=O)[O-])c(NCc3ccco3)c2)CC1,-29%,2%,6%,4,-29%
c1ccc2c(c1)NCC1CCCN21 (stereo not given),16µM*,-10%,-8%,15,21µM*
Cc1ccc2nc(C)cc(C(=O)N3CCCC(N4CCN(c5ccccc5C)CC4)C3)c2c1 (stereo not given),?,0%,-12%,-3,15µM*
COc1cccc(-c2ccnc(-n3ncc(C(=O)NCc4cccnc4)c3C3CC3)n2)c1,?,.,.,.,-9%[9.04 µM]
COC(=O)CCc1c(C)c(C(=O)c2ccc(F)cc2)c2ccccn12,-6%,-3%,-5%,-11,6%
CCc1ccc(NC(=O)[C@H](Cc2ccccc2)NC(=O)C2CCN(C(=O)[C@@H](N)CC(C)C)CC2)cc1,?,-15%,-25%,-28,?
COC(=O)CN1C(=O)C(O)(CC(=O)c2ccccc2)c2ccccc21 (stereo not given),?,22%,24%,-2,?
CC(=O)c1cccc(S(=O)(=O)N2CCC(C(=O)Nc3cccc(C(=O)NC4CC4)c3)CC2)c1,-9%,3%,0%,5,1%
O=C(c1ccccc1)c1c[nH]cc1-c1ccccc1,-12%,4%,-15%,1,0%
CC(C)NC(=O)C1(C)Cc2c(-c3cccc(C(F)(F)F)c3)ccnc2O1 (stereo not given),12µM*,8%,0%,27,18µM*
Cc1ccc(NC(=O)C2CCN(S(=O)(=O)c3c(C)noc3/C=C/c3ccco3)CC2)cc1C,13µM*,.,.,.,?
COc1cccc(C(=O)N2c3ccccc3Sc3ccccc32)c1,16µM*,-4%,?,-11,12µM*
CCCCn1nnnc1C(c1cc2ccccc2o1)N1CCCC1 (stereo not given),-88%,0%,6%,18,?
O=C(CSc1nc(O)cc(=O)n1-c1ccccc1)Nc1nc2ccccc2s1,2%,-5%,-7%,13,14%
Cc1ccc(S(=O)(=O)N2CCOCC2)cc1NC(=O)CN(C)C1CCS(=O)(=O)C1 (stereo not given),2%,0%,9%,0,6%
Cc1cccnc1-c1cccc2c1OC(CNC(=O)Cc1c(C)noc1C)C2 (stereo not given),-15%,.,.,.,8%[9.04 µM]
Cc1ccc(C(NC(=O)c2ccccc2)C(Cl)(Cl)Cl)cc1 (stereo not given),21µM*,-8%,-14%,14,15µM*
